Assay outcomes as filed in PubChem.
Six1-Eya2 blk: qHTS Assay for Inhibitors of the Six1/Eya2 Interaction; AlphaScreen GST-Six1/His-Eya2 binding, biochemical; active compounds read low; 0.56% of 360,000 active; activity change, % (no concentration beside the values); Homeobox protein SIX1 (Homo sapiens) + Protein phosphatase EYA2 (Homo sapiens), …; in the data active means activity change below about -65%; inconclusive means mostly about -30% to -63%; further: on the % scale 0 is the no-effect control and ±100 the full control effect
Target sequence (O00167 whole entry, looked up): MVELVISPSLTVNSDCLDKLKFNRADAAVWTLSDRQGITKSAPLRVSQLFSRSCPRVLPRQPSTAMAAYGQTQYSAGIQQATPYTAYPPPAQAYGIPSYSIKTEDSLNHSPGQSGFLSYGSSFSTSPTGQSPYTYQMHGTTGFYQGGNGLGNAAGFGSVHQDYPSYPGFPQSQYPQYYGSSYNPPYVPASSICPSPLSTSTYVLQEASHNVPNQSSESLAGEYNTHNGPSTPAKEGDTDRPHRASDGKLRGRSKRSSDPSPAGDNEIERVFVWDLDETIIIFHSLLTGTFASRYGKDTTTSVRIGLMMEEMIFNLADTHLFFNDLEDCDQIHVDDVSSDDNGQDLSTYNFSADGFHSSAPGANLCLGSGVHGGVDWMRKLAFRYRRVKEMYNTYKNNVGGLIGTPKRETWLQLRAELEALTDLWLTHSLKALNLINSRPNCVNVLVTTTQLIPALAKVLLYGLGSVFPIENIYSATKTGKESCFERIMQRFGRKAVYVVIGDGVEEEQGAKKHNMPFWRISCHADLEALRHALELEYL
Target sequence (Q15475 whole entry, looked up): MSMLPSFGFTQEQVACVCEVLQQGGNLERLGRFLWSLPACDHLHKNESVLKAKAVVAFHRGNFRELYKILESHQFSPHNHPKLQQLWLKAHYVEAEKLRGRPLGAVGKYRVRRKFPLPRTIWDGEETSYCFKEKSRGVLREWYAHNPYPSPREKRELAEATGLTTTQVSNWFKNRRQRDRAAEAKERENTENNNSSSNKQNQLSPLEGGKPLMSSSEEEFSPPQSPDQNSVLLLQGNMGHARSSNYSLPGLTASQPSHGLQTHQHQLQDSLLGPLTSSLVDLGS
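Compounds are tested against tagged Six1 and Eya2 proteins bridged by glutathione donor and nickel acceptor beads; after a one-hour incubation at 37 °C without light, AlphaScreen emission is recorded.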
HepG2 tox-1: qHTS for Inhibitors of TGF-b: Cytotox Counterscreen | HepG2 CAGA-GFP viability, ATP luminescence, 18 h | Potency, µM (titrated, usually from 46.1 µM), for the others: at the highest dose activity change, negative = cytotoxicity, actives largely listed as cytotoxic | 0.76% of 410,000 active; further: potency means the concentration at half of the fitted maximal effect
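HepG2 CAGA-GFP cells (1000/well, DMEM with 1% FBS) received compound, then TGF-beta at 500 pg/mL final, and were incubated 18 hours at 37 degrees C. Viability was read by CellTiter-Glo luminescence. Media-only wells were set as complete cell-killing and DMSO as no toxicity.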
ATXN viability: Viability Counterscreen for Primary qHTS for Inhibitors of ATXN expression. 0.49% of 400,000 active. Potency, µM (doses to about 56.7 µM), most hits filed as cytotoxic. S2 cells (HEK-293 line with an ATXN2-luciferase reporter) viability, CellTiter-Fluor protease fluorescence, 24 h; further: potency means the concentration at half of the fitted maximal effect; nearly all actives have a fitted effect of over 40% in size
ATXN2 expr inh: Primary qHTS for Inhibitors of ATXN expression. Potency, µM (top dose mostly 57 µM), for the others: top-dose activity change, negative = inhibition, usual class: inhibitors. HEK-293 ATXN2-luciferase reporter, luminescence, 24 h. 0.72% of 360,000 active; further: potency means the concentration at half of the fitted maximal effect; on the % scale 0 is the no-effect control and ±100 the full control effect; nearly all actives have a fitted effect of over 55% in size
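ATXN2-luciferase reporter cells (luciferase flanked by upstream and downstream ATXN2 gene portions) were treated 24 h at 37 °C with compounds at up to 57 uM. SteadyGlo luminescence gave expression; GF-AFC fluorescence gave viability.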
TGFb SMAD3 inh: qHTS for Inhibitors of TGF-b; HepG2 CAGA-GFP TGF-b/SMAD3 reporter, GFP fluorescence, 18 h; TGF-beta stimulated, 500 pg/mL final; Potency, µM (doses to about 46.1 µM), for inactives: at the top dose activity, negative = inhibition, most hits filed as inhibitors; 1.2% of 410,000 active; AID 588855, 2011; further: potency means the concentration at half of the fitted maximal effect; on the % scale 0 is the no-effect control and ±100 the full control effect; nearly all actives have a fitted effect of over 65% in size
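Using HEPG2 CAGA-GFP reporter cells at 1000 cells/well, we pinned test compounds, stimulated with recombinant TGF-beta (500 pg/mL final) and measured total well GFP after 18 h.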
CtBP-E1A inh: qHTS Assay for Inhibitors of the CtBP/E1A Interaction | activity change, % (test concentration not listed) | AlphaScreen GST-E1A/His-CtBP binding, 1536-well; active compounds read low | 0.49% of 340,000 active | CtBP / adenovirus E1A interaction (AlphaScreen); in the data active means activity change below about -65%; inconclusive means mostly about -30% to -63%; further: on the % scale 0 is the no-effect control and ±100 the full control effect
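Steps: dispense buffer (Tris pH 8.0, NaCl 300 mM, TCEP 1 mM, BSA, Tween 20); add 5X protein mix (GST-E1A, His-CtBP, 125 nM each); pin 23 nL compound; 2 h at 37 °C, dark; add 5X beads (50 ug/mL); 1 h; read.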
TGFb confirm: qHTS for Inhibitors of TGF-b: Confirmation of Cherry Picks | AID 720534, 2013 | HepG2 CAGA-GFP TGF-b reporter, GFP fluorescence, 18 h; cells stimulated with TGF-beta, 500 pg/mL | shares compounds with TGFb SMAD3 inh | 63% of 1,600 active | Potency, µM (series often up to 46.1 µM), for the others: at the highest dose activity, negative = inhibition, hits mostly inhibitors; further: potency means the concentration at half of the fitted maximal effect; on the % scale 0 is the no-effect control and ±100 the full control effect; nearly all actives have a fitted effect of over 65% in size
HepG2 tox-2: qHTS for Inhibitors of TGF-b: Cytotox Counterscreen for Cherry Picks | shares compounds with TGFb SMAD3 inh | HepG2 CAGA-GFP viability, ATP luminescence, 18 h; cells stimulated with TGF-beta, 500 pg/mL | Potency, µM (doses to about 46.1 µM), inactives show top-dose activity, negative = cytotoxicity, hits mostly inhibitors | 27% of 1,600 active; further: potency means the concentration at half of the fitted maximal effect; on the % scale 0 is the no-effect control and ±100 the full control effect; nearly all actives have a fitted effect of over 70% in size
CCL64 TGFb inh: qHTS for Inhibitors of TGF-b: CCL64 Cells Orthogonal Assay for Cherry Picks | Potency, µM (series often up to 46.1 µM), for inactives: at the top dose activity, negative = inhibition, hits mostly inhibitors | CCL64 CAGA-GFP reporter, TGF-b stimulated, GFP fluorescence, 18 h | 41% of 1,600 active | shares compounds with TGFb SMAD3 inh | AID 720536, 2013; further: potency means the concentration at half of the fitted maximal effect; nearly all actives have a fitted effect of over 65% in size
COP TGFb inh: qHTS for Inhibitors of TGF-b: Hit Validation in HepG2 Cells using COP promoter; shares compounds with TGFb SMAD3 inh; HepG2 COP-GFP TGF-b reporter, GFP fluorescence, 18 h; cells stimulated by added recombinant TGF-beta; Potency, µM (highest dose often 46.1 µM), inactives show at the highest dose activity, negative = inhibition, actives largely listed as inhibitors; 3% of 1,600 active; AID 720537, 2013; further: potency means the concentration at half of the fitted maximal effect; nearly all actives have a fitted effect of over 70% in size
* marks the source's active call; other numbers are inactive results. Sampled rows, rich in hits. Any-hit rate of the full collection: about 2.8%. Unless noted, the call rests on the fitted dose curve; in most records, active means well fitted curve in the direction sought with a large enough effect; inconclusive means small, poorly fitted or top-dose-only effect, or another doubt; inactive means no such curve, though single readings can be large; an effect the other way counts as inactive or inconclusive.

Results for COc1cccc2c1C(CO)N1C(C#N)C3CC(C(=O)O)C(C1C2)N3C (stereo not drawn) ?
Six1-Eya2 blk: -22; HepG2 tox-1: 16%; ATXN viability: inactive; ATXN2 expr inh: 0.28µM*; TGFb SMAD3 inh: 1.3µM*; CtBP-E1A inh: -1; TGFb confirm: 0.65µM*; HepG2 tox-2: 0.52µM*; CCL64 TGFb inh: 7.3µM*; COP TGFb inh: -4%

What do the screens show for `Cc1c(C(=O)NCc2ccco2)cnn1-c1ncc2c(n1)-c1ccccc1CC2`?
ATXN viability: inactive

How did Cn1cccc1-c1cc(C(=O)N/N=C/c2ccccc2Cl)[nH]n1 do in these assays?
Six1-Eya2 blk: -23; HepG2 tox-1: -4%; ATXN viability: inactive; ATXN2 expr inh: 25%; TGFb SMAD3 inh: -6%; CtBP-E1A inh: -29

How did Oc1ccccc1-c1nc2cnccn2c1Nc1ccc2c(c1)OCCO2 do in these assays?
Six1-Eya2 blk: -22; HepG2 tox-1: -4%; ATXN viability: inactive; ATXN2 expr inh: -17%; TGFb SMAD3 inh: inconclusive; CtBP-E1A inh: -25; TGFb confirm: inconclusive; HepG2 tox-2: -2%; CCL64 TGFb inh: inconclusive; COP TGFb inh: 0%

What do the screens show for `CN(C(=O)C=Cc1ccco1)c1ccccc1`?
Six1-Eya2 blk: 3; HepG2 tox-1: -55%; ATXN viability: inactive; ATXN2 expr inh: 1%; TGFb SMAD3 inh: -5%; CtBP-E1A inh: 11

How did O=C(COc1ccc(Cl)cc1Cl)NCCSc1ccc(Cl)cc1 do in these assays?
Six1-Eya2 blk: 12; HepG2 tox-1: -17%; ATXN viability: inactive; ATXN2 expr inh: -21%; TGFb SMAD3 inh: 16µM*; CtBP-E1A inh: 10; TGFb confirm: inconclusive; HepG2 tox-2: inconclusive; CCL64 TGFb inh: inconclusive; COP TGFb inh: 64%

Results for O=C(c1ccc2c3c(cccc13)CC2)C1CCCN(Cc2ccncc2)C1 (stereo not drawn) ?
Six1-Eya2 blk: -16; HepG2 tox-1: -44%; ATXN viability: inactive; TGFb SMAD3 inh: 7.9µM*; CtBP-E1A inh: -15; TGFb confirm: -29%; HepG2 tox-2: inconclusive; CCL64 TGFb inh: inconclusive; COP TGFb inh: 24%

What do the screens show for `O=C(NC(=S)Nc1cccc(Cl)c1Cl)C1CC1`?
Six1-Eya2 blk: 0; HepG2 tox-1: -24%; ATXN viability: inactive; ATXN2 expr inh: 43%; TGFb SMAD3 inh: 1.3µM*; CtBP-E1A inh: 4; TGFb confirm: 1.8µM*; HepG2 tox-2: 3.7µM*; CCL64 TGFb inh: 15µM*; COP TGFb inh: 63%

How did CCN(CC)C(=O)C1CCCN(c2ncnc3c2cnn3-c2cccc(C)c2)C1 (stereo not drawn) do in these assays?
Six1-Eya2 blk: -2; HepG2 tox-1: -18%; ATXN viability: inactive; ATXN2 expr inh: -28%; TGFb SMAD3 inh: -6%; CtBP-E1A inh: 7

What do the screens show for `COc1cccc(C2C3=C(N=c4s/c(=C\c5cccc(O)c5)c(=O)n42)c2ccccc2CC3)c1OC` (stereo not drawn)?
Six1-Eya2 blk: 2; HepG2 tox-1: -27%; ATXN viability: inactive; ATXN2 expr inh: 0%; TGFb SMAD3 inh: 18µM*; CtBP-E1A inh: -11; TGFb confirm: 5.8µM*; HepG2 tox-2: inconclusive; CCL64 TGFb inh: 2.9µM*; COP TGFb inh: 31%

How did O=S1(=O)CCN(C2CCCCCCC2)CC1 do in these assays?
Six1-Eya2 blk: 4; HepG2 tox-1: 3%; ATXN viability: inactive; TGFb SMAD3 inh: -5%; CtBP-E1A inh: -4

What do the screens show for `O=C(OCc1cc(=O)n2nc(C3CCCCC3)sc2n1)c1ccccc1Cl`?
HepG2 tox-1: -21%; ATXN viability: inactive; ATXN2 expr inh: 8%; TGFb SMAD3 inh: -19%

What do the screens show for `Cc1ccc(CNc2ccc(O)cc2)cc1`?
Six1-Eya2 blk: -26; HepG2 tox-1: -103%; ATXN viability: inactive; ATXN2 expr inh: 7%; TGFb SMAD3 inh: 10µM*; CtBP-E1A inh: inconclusive; TGFb confirm: 23µM*; HepG2 tox-2: inconclusive; CCL64 TGFb inh: inconclusive; COP TGFb inh: inconclusive

Results for O=C(N/N=C/c1cc(Cl)ccc1O)c1ccccc1Br ?
Six1-Eya2 blk: -70*; HepG2 tox-1: -29%; ATXN viability: inactive; ATXN2 expr inh: 3.2µM*; TGFb SMAD3 inh: inconclusive; CtBP-E1A inh: -90*; TGFb confirm: inconclusive; HepG2 tox-2: inconclusive; CCL64 TGFb inh: inconclusive; COP TGFb inh: -2%

How did CC(C)C[C@H]1CN=C(Nc2ccccc2)N1CCc1ccc(F)cc1 do in these assays?
Six1-Eya2 blk: 2; HepG2 tox-1: -33%; ATXN viability: inactive; ATXN2 expr inh: -14%; TGFb SMAD3 inh: 8.9µM*; CtBP-E1A inh: 1; TGFb confirm: 7.3µM*; HepG2 tox-2: inconclusive; CCL64 TGFb inh: 18µM*; COP TGFb inh: 60%
